What all share (assay): qHTS profiling for inhibitors of Plasmodium falciparum proliferation (AID 504749); note: nearly all actives have a fitted effect of over 60% in size
Settings in all cases: P. falciparum in erythrocytes, SYBR Green DNA, 72 h; series mostly up to 28.7 µM
(In general: In qHTS, concentration-response curves come from the screen itself.)

One test has as its system N140. The gist of the method:
(§1)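 In a 72 h erythrocytic culture (37 C, humidified, 5% CO2) at 2.5% hematocrit and 0.3% starting parasitemia, compounds were tested; SYBR Green I in detergent lysis buffer stained parasite DNA overnight.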

Another test deals with P93_24. The gist of the method: as §1
In another test the test system is P94_40. The gist of the method:
as §1

Another test relates to PAD. The gist of the method:
as §1

In the next test the test system is SC27B. The gist of the method: as §1
For another test, the system named is JCK. The gist of the method: as §1
A further test has as its system PC15. The gist of the method:
as §1

The next test has as its system PC26. The gist of the method:
as §1

The next test has as its system PC49. The gist of the method: as §1
A further test concerns TAB109. The gist of the method: as §1

Results filed as inconclusive are left out. Activity calls are given as the source filed them. Calls come from the whole dose curve; as a rule, active = well fitted inhibition curve with a large enough effect; inconclusive = small, poorly fitted or top-dose-only effect; inactive = flat fitted curve, though single readings scatter.
Potency is the fitted concentration of half-maximal effect.

With `Cc1c(O)cccc1C(=O)N[C@@H](CSc1ccccc1)[C@H](O)CN1C[C@H]2CCCC[C@H]2C[C@H]1C(=O)NC(C)(C)C`, the Potency in the test with N140 was 7.94 µM (active); in the test on P93_24 it was 8.91 µM (active); with P94_40, 10 µM (active); in the test with PAD it was 10 µM (active); in the test with SC27B it was 7.94 µM (active).

Consider `CCCn1cnc2c1c(=O)n(CCCCC(C)=O)c(=O)n2C`, for which the Potency result in the test on JCK, in the test on N140, in the test with P94_40, with PAD, in the test on PC15 and in the test on PC26 was “inactive” each time. Further, the Potency result with PC49, with SC27B and with TAB109 was “inactive” throughout.

For the compound `CC(C(O)c1ccc(O)cc1)N1CCC(Cc2ccccc2)CC1` (stereo not drawn), the Potency in the test on P93_24 is 11.2 µM (active). In addition, the Potency entry with PC49 is “inactive”.

For the compound `OCc1cc(C(O)CNCCCCCCOCCCCc2ccccc2)ccc1O` (stereo not drawn), the Potency entry in the test with JCK, in the test on N140, with P94_40, in the test on PAD, in the test on PC49 and with SC27B was “inactive” throughout.

Turning to `NC(=O)N/N=C/c1ccc([N+](=O)[O-])o1`, the Potency entry with JCK was “inactive”. Besides, the Potency is 11.2 µM (active) with N140, 8.91 µM (active) in the test on P93_24, 12.6 µM (active) in the test on SC27B and 12.6 µM (active) in the test on TAB109.

For the compound `CCOC(CN1CCN(CC(C)C(=O)c2ccccc2)CC1)c1ccccc1` (stereo not drawn), the Potency entry in the test with JCK, with N140, with PAD, in the test on PC15, with PC49 and with SC27B was “inactive” each time.

Take `Nc1ncnc2c1ncn2[C@@H]1O[C@H](CO)[C@@H](O)[C@H]1O`: the Potency result in the test on JCK, with N140, in the test with P94_40, with PAD, in the test with PC15 and with PC26 was “inactive” in each case. The Potency result in the test with PC49, in the test on SC27B and with TAB109 was “inactive” each time.

As to `CN1CCCCC1CCN1c2ccccc2Sc2ccc(S(C)=O)cc21` (stereo not drawn), the Potency result in the test with JCK, in the test with PAD and with PC49 was “inactive” in each case.

As for `O=C(O)CN1C(=O)c2cccc3cccc(c23)C1=O`, the Potency entry in the test with JCK, with N140, in the test with PAD, in the test on PC15, in the test on PC26 and in the test on PC49 was “inactive” in each case. In addition, the Potency entry in the test with SC27B and in the test on TAB109 was “inactive” each time.

Source of the values: PubChem BioAssay (NCATS).
